Measured values taken from the supplement of paper PMC6089552.
Hit rate of the full screen: of about 3,200 compounds, about 300 (9.4%) showed activity. The sample holds actives, similar compounds and a random draw of the others, so the mix is not that of the screen.

Test system: A673/TR/shEF
Test: cell viability (LOESS-normalised, relative to median of negative controls) (log2 ratio); higher = more viable cells (less compound effect), active = hit call of the paper (over 3 MAD below the median)
Conditions: treatment time: 72 h
How it was run: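 A673/TR/shEF Ewing sarcoma cells (1,500 per well, 384-well plates) were grown with or without doxycycline to induce EWS-FLI1 shRNA knockdown, starting 24 h before compounds. Library compounds at two or more concentrations, with DMSO controls, were added for three days. Cell viability was read by CellTiter-Glo luminescence on an Envision reader, then LOESS-corrected per plate, divided by the median of negative controls and log2-transformed. Hits were wells at least three median absolute deviations from the median of all screened wells.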

[1] = 0.25 µM, library screen: screen1, EWS-FLI1 expression: high (no doxycycline)
[2] = 0.25 µM, library screen: screen1, EWS-FLI1 expression: low (doxycycline-induced shRNA knockdown)
[3] = 2.5 µM, library screen: screen1, EWS-FLI1 expression: high (no doxycycline)
[4] = 2.5 µM, library screen: screen1, EWS-FLI1 expression: low (doxycycline-induced shRNA knockdown)
[5] = 0.25 µM, library screen: screen2, EWS-FLI1 expression: high (no doxycycline)
[6] = 0.25 µM, library screen: screen2, EWS-FLI1 expression: low (doxycycline-induced shRNA knockdown)
[7] = 2.5 µM, library screen: screen2, EWS-FLI1 expression: high (no doxycycline)
[8] = 2.5 µM, library screen: screen2, EWS-FLI1 expression: low (doxycycline-induced shRNA knockdown)
[9] = 0.103 µM, library screen: screen3, EWS-FLI1 expression: high (no doxycycline)
[10] = 0.103 µM, library screen: screen3, EWS-FLI1 expression: low (doxycycline-induced shRNA knockdown)
[11] = 0.308 µM, library screen: screen3, EWS-FLI1 expression: high (no doxycycline)
[12] = 0.308 µM, library screen: screen3, EWS-FLI1 expression: low (doxycycline-induced shRNA knockdown)
[13] = 0.926 µM, library screen: screen3, EWS-FLI1 expression: high (no doxycycline)
[14] = 0.926 µM, library screen: screen3, EWS-FLI1 expression: low (doxycycline-induced shRNA knockdown)
[15] = 2.8 µM, library screen: screen3, EWS-FLI1 expression: high (no doxycycline)
[16] = 2.8 µM, library screen: screen3, EWS-FLI1 expression: low (doxycycline-induced shRNA knockdown)
[17] = 8.3 µM, library screen: screen3, EWS-FLI1 expression: high (no doxycycline)
[18] = 8.3 µM, library screen: screen3, EWS-FLI1 expression: low (doxycycline-induced shRNA knockdown)
[19] = 25 µM, library screen: screen3, EWS-FLI1 expression: high (no doxycycline)
[20] = 25 µM, library screen: screen3, EWS-FLI1 expression: low (doxycycline-induced shRNA knockdown)

Measured: cell viability (log2)

CC1(C)[C@@H](O[C@@H]2O[C@H](C(=O)O)[C@@H](O)[C@H](O)[C@H]2O[C@@H]2O[C@H](C(=O)O)[C@@H](O)[C@H](O)[C@H]2O)CC[C@]2(C)[C@H]3C(=O)C=C4[C@@H]5C[C@@](C)(C(=O)O)CC[C@]5(C)CC[C@@]4(C)[C@]3(C)CC[C@@H]12
inactive: [1] 0.061 | [2] 0.0758 | [3] 0.126 | [4] 0.123

NC[C@@H]1O[C@H](O[C@@H]2[C@@H](CO)OC(O[C@H]3C(O[C@H]4O[C@H](CO)[C@@H](O)[C@H](O)[C@H]4N)[C@@H](N)C[C@@H](N)[C@@H]3O)[C@@H]2O)[C@H](N)[C@@H](O)[C@@H]1O (stereo partly specified)
inactive: [1] 0.0774 | [2] 0.116 | [5] 0.171 | [6] 0.0601 | [3] 0.0937 | [4] 0.0802 | [7] 0.19 | [8] 0.0499

COc1ccc(OC)c(CN2CCN(Cc3ccc(F)cc3)CC2)c1
inactive: [1] 0.102 | [2] 0.0528 | [3] 0.106 | [4] -0.00941

CN1CCN(CCOc2cc(OC3CCOCC3)c3c(Nc4c(Cl)ccc5c4OCO5)ncnc3c2)CC1
inactive: [9] 0.0216 | [10] 0.122 | [11] -0.0387 | [12] 0.0239 | [13] -0.075 | [14] 0.0267 | [15] -0.153 | [16] -0.0864
active: [17] -0.339 | [18] -0.15 | [19] -0.476 | [20] -0.808

C[C@@H]1O[C@H](OC[C@H]2O[C@@H](Oc3c(-c4ccc(O)c(O)c4)oc4cc(O)cc(O)c4c3=O)[C@H](O)[C@@H](O)[C@@H]2O)[C@H](O)[C@H](O)[C@H]1O
inactive: [1] -0.0111 | [2] 0.0513 | [3] 0.125 | [4] 0.094

C[C@H](CCC(=O)O)[C@H]1CC[C@H]2[C@@H]3C(O)CC4=CC(=O)CC[C@]4(C)[C@H]3CC[C@]12C (stereo partly specified)
inactive: [1] 0.0418 | [2] -0.00533 | [3] 0.162 | [4] -0.0526

C[n+]1c2cc(N)ccc2cc2ccc(N)cc21
active: [7] -0.404 | 25 µM, library screen: screen2, EWS-FLI1 expression: high (no doxycycline) -4.23 | 25 µM, library screen: screen2, EWS-FLI1 expression: low (doxycycline-induced shRNA knockdown) -2.18
inactive: 0.025 µM, library screen: screen2, EWS-FLI1 expression: high (no doxycycline) 0.0847 | 0.025 µM, library screen: screen2, EWS-FLI1 expression: low (doxycycline-induced shRNA knockdown) 0.099 | [1] 0.0872 | [2] 0.141 | [5] 0.0533 | [6] 0.0413 | [3] 0.0728 | [4] 0.101 | [8] -0.0252

CCCCN1CCC(COC(=O)c2cc(Cl)c(N)c3c2OCCO3)CC1
inactive: [6] -0.0248 | [7] 0.148 | [8] 0.108
active: [5] -0.151

CC[C@H](/C=C/[C@@H](C)[C@H]1CC[C@H]2[C@@H]3CCC4=CC(=O)CC[C@]4(C)[C@H]3CC[C@]12C)C(C)C
inactive: [1] 0.0678 | [2] 0.0569 | [3] 0.0668 | [4] -0.0817

COC(=O)[C@H]1[C@H]2C[C@H]3c4[nH]c5cc(OC)ccc5c4CCN3C[C@H]2C[C@@H](OC(=O)c2cc(OC)c(OC)c(OC)c2)[C@@H]1OC
inactive: [1] 0.121 | [2] 0.17 | [3] 0.195 | [4] 0.313

COc1ccc2c(c1)[C@@]1(C)CCC(=O)C[C@H]1CC2
inactive: [1] 0.0614 | [2] 0.0537 | [3] 0.105 | [4] 0.0269

Clc1ccc(C(c2ccc(Cl)cc2)n2cc[n+](CC(OCc3ccc(Cl)cc3Cl)c3ccc(Cl)cc3Cl)c2)cc1 (stereo unspecified)
inactive: [5] 0.138 | [6] 0.0728 | [7] 0.0573 | [8] 0.0822

NCCCCCCNS(=O)(=O)c1cccc2c(Cl)cccc12
inactive: [1] 0.066 | [2] 0.0556 | [5] 0.156 | [6] 0.0625 | [3] 0.0432 | [4] 0.0443 | [7] 0.141 | [8] 0.102

NCCCCNS(=O)(=O)c1cccc2c(Cl)cccc12
active: [5] -0.151
inactive: [6] 0.0648 | [7] 0.0418 | [8] 0.0582

COc1ccccc1N1CCN(CCCCNS(=O)(=O)c2cccc3c(N(C)C)cccc23)CC1
inactive: [5] 0.171 | [6] 0.0777 | [7] 0.0423 | [8] 0.0929

O=C(Oc1cc(O)c2c(c1)O[C@H](c1cc(O)c(OC(=O)c3cc(O)c(O)c(O)c3)c3c(O)c(=O)cc(C4Oc5cc(O)cc(O)c5C[C@H]4O)cc13)[C@H](O)C2)c1cc(O)c(O)c(O)c1 (stereo partly specified)
inactive: [1] 0.0686 | [2] 0.0559 | [3] 0.0408 | [4] 0.0509

CC12CC[C@](C)(C(=O)O)CC1C1=CC(=O)[C@@H]3C4(C)CC[C@H](OC(=O)CCC(=O)O)C(C)(C)[C@@H]4CCC3(C)[C@]1(C)CC2 (stereo partly specified)
inactive: [1] 0.0741 | [2] -0.061 | [3] 0.0857 | [4] -0.0474

CC(=O)OC1CCC2(C)C(CCC3C2CCC2(C)C3CC3OC4(CCC(C)CO4)C(C)C32)C1 (stereo unspecified)
inactive: [1] 0.0872 | [2] 0.0698 | [3] 0.151 | [4] 0.0624

CC(=O)OC1CCC2(C)C(CCC3C2CC(=O)C2(C)C3CC3OC4(CCC(C)CO4)C(C)C32)C1 (stereo unspecified)
inactive: [1] 0.0619 | [2] 0.0314 | [3] 0.0226 | [4] 0.0969

COc1ccc(/C=C/C(=O)O)cc1O
inactive: [1] 0.0659 | [2] -0.0174 | [3] 0.0725 | [4] 0.0415

CCC(=O)O[C@H]1CC[C@H]2[C@@H]3CCc4cc(O)ccc4[C@H]3CC[C@]12C
inactive: [1] 0.0933 | [2] 0.137 | [3] 0.162 | [4] 0.0928

CCCCC(=O)O[C@H]1CC[C@H]2[C@@H]3CCc4cc(O)ccc4[C@H]3CC[C@]12C
inactive: [1] 0.0993 | [2] -0.0254 | [3] 0.16 | [4] 0.0807

C[C@]12CC[C@@H]3c4ccc(O)cc4CC[C@H]3[C@@H]1CC[C@@H]2OC(=O)CCC1CCCC1
inactive: [2] 0.00213 | [3] 0.197 | [4] 0.299
active: [1] -0.302

O=[N+]([O-])c1ccc(Oc2ccc(Br)cc2)c(C(O)[P+](=O)O)c1 (stereo unspecified)
inactive: 0.025 µM, library screen: screen1, EWS-FLI1 expression: high (no doxycycline) 0.0442 | 0.025 µM, library screen: screen1, EWS-FLI1 expression: low (doxycycline-induced shRNA knockdown) 0.0701 | [1] 0.235 | [2] 0.0171 | [4] -0.0253 | 25 µM, library screen: screen1, EWS-FLI1 expression: low (doxycycline-induced shRNA knockdown) -0.0834
active: [3] -0.289 | 25 µM, library screen: screen1, EWS-FLI1 expression: high (no doxycycline) -0.404

CS(=O)(=O)Nc1ccc([N+](=O)[O-])cc1Oc1ccccc1
inactive: [1] 0.147 | [2] 0.0914 | [5] 0.0788 | [6] -0.000657 | [3] 0.123 | [4] 0.11 | [7] 0.101 | [8] 0.0459

O=C(NC(=S)Nc1ncc(Br)cc1Br)c1cccs1
inactive: [1] 0.112 | [2] -0.086 | [3] 0.132 | [4] 0.0575

COc1c(Cl)ccc(Cl)c1C(=O)O
inactive: [1] 0.0938 | [2] 0.128 | [3] 0.0992 | [4] 0.17

CC(=O)O[C@H]1CC[C@]2(C)C3=CC(=O)[C@@]4(C)C(C[C@@H]5OC6(OCC(C)CC6Br)[C@@H](C)[C@@H]54)C3CC[C@H]2C1 (stereo partly specified)
inactive: [1] 0.0329 | [2] 0.0911 | [3] 0.172 | [4] 0.139

CC(C)(C)OC(=O)C(C)(N)c1ccc(Cl)cc1 (stereo unspecified)
inactive: [5] 0.157 | [6] 0.0841 | [7] 0.151 | [8] 0.141

C#Cc1cccc(Nc2ncnc3cc(OCCOC)c(OCCO)cc23)c1
inactive: [9] -0.021 | [10] 0.0228 | [11] -0.00557 | [12] 0.0307 | [13] -0.00846 | [14] 0.063 | [15] 0.0648 | [16] 0.0201 | [17] -0.0295 | [18] 0.0604 | [19] -0.0784 | [20] -0.0862

CCN(CCO)CCCOc1ccc2c(Nc3cc(CC(=O)Nc4cccc(F)c4)[nH]n3)ncnc2c1
active: [9] -0.49 | [11] -0.395 | [13] -0.452 | [15] -0.473 | [16] -0.112 | [17] -0.446 | [19] -0.681
inactive: [10] -0.0648 | [12] -0.00388 | [14] -0.0458 | [18] -0.0257 | [20] -0.0482

O=C(CSc1nc2ccccc2[nH]1)c1ccc(OC(F)F)cc1
inactive: [1] 0.0646 | [2] 0.0338 | [3] 0.169 | [4] -0.104

CN1CCN(CC(=O)N2c3ccccc3Sc3ccccc32)CC1
inactive: [1] 0.172 | [2] 0.134 | [3] 0.173 | [4] 0.343

CNC(=O)c1c(F)cccc1Nc1nc(Nc2cc3c(cc2OC)CCN3C(=O)CN(C)C)nc2[nH]ccc12
inactive: [9] -0.00474 | [10] 0.0229 | [12] -0.0133 | [14] -0.047
active: [11] -0.215 | [13] -0.468 | [15] -0.729 | [16] -0.119 | [17] -0.785 | [18] -0.103 | [19] -1.04 | [20] -0.185

CCOC(=O)C1=C(C)N=C2SC(C)C(=O)N2C1c1ccc(OC)cc1 (stereo unspecified)
inactive: [1] 0.148 | [2] 0.0319 | [3] 0.107 | [4] 0.0438
